A selection: hits, their analogues and other compounds. The true share with any hit is near 7.4%.
SMN2 splice enh: SMN2 splice variant enhancement. HEK293 SMN2-luciferase splicing reporter, luminescence, 30-36 h. Potency, µM (highest dose often 46.1 µM), for the others: top-dose activity change, positive = activation, hits mostly activators. hit rate 2.8% among 210,000. AID 1458; note: % of control where 0% means no effect; nearly all actives have a fitted effect of over 55% in size
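HEK293 cells carry an SMN2 minigene-luciferase reporter in which exon 7 inclusion puts luciferase in frame. Cells were seeded at 2000 cells/well, attached for 10-12 hours, then exposed to compounds for 30-36 hours at 37C before ONE-Glo luminescence.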
NPC1 promoter act: NPC1 promoter activation. Potency, µM (titrated, usually from 9.22 µM), without a hit: top-dose activation, hits mostly activators. hit rate 2.4% among 320,000. Huh7 NPC1 promoter luciferase reporter, 24 h; note: % of control where 0% means no effect; nearly all actives have a fitted effect of over 60% in size
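Luminescence from an NPC1 promoter-driven luciferase reporter in stably transfected Huh7 cells was measured after 24 h compound treatment at 37 °C, followed by 10 min ambient incubation with luciferase detection reagent.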
Rab9 promoter act: activators of Rab9 promoter | Huh7 Rab9 promoter-luciferase reporter, luminescence, 24 h | Potency, µM (highest dose often 9.22 µM), inactives show top-dose activation, negative = inhibition, most hits filed as activators | hit rate 2.8% among 320,000 | AID 485297; note: % of control where 0% means no effect; nearly all actives have a fitted effect of over 60% in size
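Stable Rab9-luc Huh7, 1500 cells/well, 2 h settle; cmpd in DMSO, 24 h, 37 °C/5% CO2; luciferase reagent 10 min RT; luminescence.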
ELG1 genotoxic: genotoxicity induction in ELG1-luciferase HEK293T cells. HEK293T ELG1-luciferase reporter, luminescence, 16 h. Potency, µM (doses to about 46 µM), for inactives: at the highest dose activity change, positive = activation, most hits filed as activators. hit rate 1.3% among 330,000. AID 504466; note: % of control where 0% means no effect; nearly all actives have a fitted effect of over 60% in size
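DMSO vehicle served as control against compound-treated ELG1-luciferase HEK293T cells; exposure lasted 16 hr at 37 °C and 5% CO2, followed by ONE-Glo luminescence detection after 30 min.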
FLuc modulator: counter-screen for miR-21 project: firefly luciferase inhibitors or activators; hit rate 6.9% among 360,000; P08659; purified FLuc, Km substrates, luminescence inhibition; AID 588342; Potency, µM (highest dose often 57.5 µM), inactives show at the top dose activity change, negative = inhibition, usual class: inhibitors;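 note: plate controls were vehicle for no effect and reference inhibitor for full effect; nearly all actives have a fitted effect of over 55% in size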
Target sequence (P08659 whole entry, looked up): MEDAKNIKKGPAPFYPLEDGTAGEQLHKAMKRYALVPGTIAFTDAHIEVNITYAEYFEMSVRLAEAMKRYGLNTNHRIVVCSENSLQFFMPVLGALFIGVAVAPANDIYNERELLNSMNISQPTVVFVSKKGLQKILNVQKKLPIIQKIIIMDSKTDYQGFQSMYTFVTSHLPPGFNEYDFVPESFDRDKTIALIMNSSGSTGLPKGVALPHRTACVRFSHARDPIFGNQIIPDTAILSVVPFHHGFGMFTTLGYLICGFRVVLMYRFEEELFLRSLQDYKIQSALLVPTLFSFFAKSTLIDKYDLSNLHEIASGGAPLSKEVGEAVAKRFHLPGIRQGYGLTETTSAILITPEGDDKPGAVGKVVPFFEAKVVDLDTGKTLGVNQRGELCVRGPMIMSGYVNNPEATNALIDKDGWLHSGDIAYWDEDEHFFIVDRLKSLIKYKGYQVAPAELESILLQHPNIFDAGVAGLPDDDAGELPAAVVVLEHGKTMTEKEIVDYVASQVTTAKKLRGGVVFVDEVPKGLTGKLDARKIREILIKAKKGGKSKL
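Biochemical qHTS of compounds, final roughly 60 µM downward over six points, against 10 nM purified firefly luciferase using Km concentrations of substrates (10 uM D-luciferin, 10 uM ATP) in Tris acetate pH 7.5 buffer; luminescence output.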
The depositor's hits bear a star; ? = inconclusive; nt = no result given; [ ] = another dose, or the depositor's remark. Calls come from the whole dose curve; as a rule, active = well fitted curve in the direction sought with a large enough effect; inconclusive = small, poorly fitted or top-dose-only effect, or another doubt; inactive = no such curve, though single readings can be large; an effect the other way counts as inactive or inconclusive. Potency is the fitted concentration of half-maximal effect.

SMILES | SMN2 splice enh | NPC1 promoter act | Rab9 promoter act | ELG1 genotoxic | FLuc modulator
COc1cccc(-c2cc(C(=O)Nc3ccc(Br)c(C)c3)[nH]n2)c1 | nt | nt | nt | nt | -6%
O=C(O)CCSCC(=O)c1ccc2c(c1)OCCO2 | ? | 16% | -6% | 23% | 11µM*
N#Cc1ccccc1Cn1cc(/C=N/Nc2ccc([N+](=O)[O-])cn2)c2ccccc21 | -17% | -16% | -9% | 8% | 3%
CC(C)(C)c1ccc(Cn2ccc(-c3ccc4c(c3)OCO4)n2)cc1 | 4% | 8% | 12% | 1% | 27µM*
Cc1ccn2cc(CSc3ccccc3N)nc2c1 | ? | 2.2µM* | 0.63µM* | ? | 11µM*
CC1CN(C(=O)c2cn3ccccc3n2)CC(C)O1 (stereo unspecified) | -6% | 2% | -3% | -1% | 12µM*
CC(=O)Nc1ccc2c(c1)C(=Nc1ccc(C(=O)O)cc1)c1ccccc1-2 | 2%[9.22 µM] | nt | nt | nt | nt
COc1ccc2nc(NC(=O)c3cccc(OCc4c(C)noc4C)c3)sc2c1 | -23% | -9% | 5% | -17% | 1.5µM*
Cc1ccc(S(=O)(=O)c2cnc(SCC(=O)Nc3ccccc3C(F)(F)F)[nH]c2=O)cc1C | -8% | nt | nt | nt | 11µM*
COc1ccc(Cl)cc1C(=O)NC1=NCCS1 | nt | 0% | 14% | 3% | ?
Cc1cc2nc(-c3ccc(SCc4ccccc4C#N)nc3)[nH]c2cc1C | 11µM* | 22% | ? | ? | 9.5µM*
CC1CCc2nc(NC(=O)CSc3nc4ccccc4o3)sc2C1 (stereo unspecified) | -81% | ? | ? | 6.5µM* | 6.7µM*
O=C(CSc1ccccn1)Nc1ccc(Br)cn1 | 3% | 1% | 2% | 4% | ?
CC1CCCCN1c1nc(-c2ccncc2)nc2ccccc12 (stereo unspecified) | 15% | -4% | -5% | -7% | 0%
CCC(=O)[C@@H](c1ccccc1)c1ccccn1 | -9%[9.22 µM] | nt | nt | nt | nt
c1ccc(-n2ncc3c(N4CCC5(CC4)OCCO5)ncnc32)cc1 | 13µM* | 2.5µM* | ? | 4.1µM* | 13µM*
O=C1Nc2ccccc2/C1=C/c1cnc(-c2ccccc2)[nH]1 | nt | 2.8µM* | 4µM* | ? | ?
Cc1ccc(Cl)cc1N1CCN(C(=O)c2c(C)oc3ncnc(N4CCOCC4)c23)CC1 | nt | nt | nt | nt | 3%
CCN(CC)c1ccc(/C=N\NC(N)=O)cc1 | 2% | -4% | 4% | 16% | ?
C/C(=N\NC(=O)c1cc(-c2ccco2)nc2ccccc12)c1cccnc1 | 0% | 13% | 16% | 2% | 13µM*
Cc1ccc(/C=C2/C(=O)ON=C2c2ccccc2)o1 | nt | 18% | -3% | 9% | ?
COc1ccc(/C=C\c2onc(C)c2S(=O)(=O)N2CCC(C(=O)Nc3ccc(Cl)cc3)CC2)cc1 | -4% | nt | nt | nt | 0%
CC(=O)c1c(C)n(CCc2ccc(Cl)cc2)c2ccc(O)cc12 | nt | -9% | -1% | -3% | -2%
CCOc1ccc(OCCNC(=O)C(NC(=O)c2c(F)cccc2F)C(C)C)cc1 (stereo unspecified) | nt | 0% | -3% | 0% | 5%
CCOC(=O)CN1N=C(/C=C/c2ccc(C)cc2)CCC1=O | 9% | 1% | -5% | 4% | ?
SMILES | SMN2 splice enh | NPC1 promoter act | Rab9 promoter act | ELG1 genotoxic | FLuc modulator
COc1ccc(-c2cc(C(=O)Oc3ccc([N+](=O)[O-])cc3)c3ccccc3n2)cc1 | ? | 15% | 22% | 13% | 5.4µM*
O=CN/N=C/c1c(O)ccc2ccccc12 | nt | -33% | -29% | 0% | -1%
C#CCn1c(=O)cc(C)c2ccccc21 | -8% | -2% | 0% | 5% | 2%
CS(=O)(=O)c1ccc(Cl)c(NC(=O)CSc2nc3ccccc3c(=O)n2Cc2ccco2)c1 | nt | -4% | -4% | 2% | 0%
CCCS(=O)(=O)c1ncc(Cl)c(C(=O)N2CCN(c3ccc(OC)cc3)CC2)n1 | nt | nt | nt | nt | 4%
Cc1ccc(/C=C/C(=O)NCCc2ccccc2)o1 | nt | ? | ? | ? | 17µM*
Cc1ccc2c(c1)N(C(=O)Nc1cccc(C)c1C)CCO2 | nt | nt | nt | nt | -13%
COc1cc(OC)cc(-c2nc(-c3ccc(Br)cc3)no2)c1 | 5% | 27% | ? | 5% | 13µM*
Nc1nc(CN2CCN(c3ccccc3F)CC2)nc(Nc2ccc3c(c2)OCCO3)n1 | -20% | -1% | -11% | -12% | 5%
CC(=O)Oc1ccc(Cl)cc1/C=C/c1cc(OC(C)=O)c2ccccc2n1 | -21% | 24% | 6% | 0% | -18%
COC(=O)Cc1ccc(NC(=S)N2CCCC(C)C2)cc1 (stereo unspecified) | ? | 24% | ? | ? | 1.5µM*
COc1ccc(-n2c(C)cc(C(=O)COC(=O)c3ccc(O)cc3O)c2C)cc1 | nt | -4% | -16% | -4% | ?
C[N+](C)(N)Cc1csc(-c2ccc(Cl)cc2)n1 | -6%[9.22 µM] | nt | nt | nt | nt
Nc1ccc(N(CCO)CCO)cc1 | nt | 1% | 14% | 1% | 4%
CCOC(=O)Cc1csc(NC(=O)c2sc3nc4c(C)cc(C)cc4cc3c2N)n1 | 22µM* | 18% | 22% | ? | ?
Cc1ccc2oc(-c3cccc(NC(=O)c4ccc(Br)o4)c3)nc2c1 | 16% | 9% | 11% | ? | 21µM*
O=C(CNS(=O)(=O)c1c(Cl)cccc1Cl)OCc1csc(-c2ccccc2)n1 | 60% | 1% | 13% | 12% | 0%
COc1cccc(N2CCN(C(=O)c3ccc4nc(N5CCC(C)CC5)sc4c3)CC2)c1 | -25% | ? | ? | ? | 9.5µM*
Cc1cc(C(=O)NNS(=O)(=O)c2cc(C(=O)O)ccc2Cl)c(C)n1-c1ccccc1 | nt | -2% | -7% | 0% | 24µM*
NS(=O)(=O)c1cc(C(=O)N=Nc2c(O)[nH]c3ccccc23)ccc1Cl | nt | 21% | 18% | 4% | 6µM*
O=C(O)c1cc(-c2cc3ccccc3o2)nn1-c1ccccc1 | 13% | -4% | 14% | 5% | ?
COc1cccc2[nH]c3c(N4CCCC(C)C4)ncnc3c12 (stereo unspecified) | 4% | 15% | 28% | -2% | 5.4µM*
O=C(COC(=O)C1CC1)c1c[nH]c2ccccc12 | ? | ? | ? | ? | 12µM*
COc1cc(C)ccc1OCc1cc(C(=O)N2C[C@H]3CC[C@H]2C3)no1 | nt | 3% | 0% | 4% | -19%
CC1CCc2c(sc3ncn(CCO)c(=O)c23)C1 (stereo unspecified) | 13µM* | ? | 2.5µM* | 21µM* | 17µM*
O=C(NCC1CCCO1)c1cn(-c2ccccc2)nc1-c1ccc(F)cc1 (stereo unspecified) | nt | 3% | 7% | -2% | 11µM*
O=C(NCCc1ccccc1)c1ccc(CSc2nc3cccnc3n2Cc2ccccc2)cc1 | nt | nt | nt | nt | -12%
Cc1cccc(NS(=O)(=O)c2ccc(C(=O)N3CCN(c4ccccc4O)CC3)cc2)c1C | nt | -1% | -1% | -11% | 2%
CC(C)C[C@@H]1NC(=O)[C@H](Cc2ccc(O)cc2)NC(=O)[C@H](CCC(N)=O)NC(=O)c2cc([N+](=O)[O-])cc(I)c2NCC[C@@H](C(N)=O)NC1=O | 18µM* | -4% | 2% | 1% | 0%
CCN(CC)c1ccc(NC(=O)C2=CC=CN3CCS(=O)(=O)N=C23)cc1 | nt | 17% | ? | 12% | 3µM*
